Here are results for nine molecules from PubChem BioAssay (NCI).

What all share (test): NCI-60 one-dose screen, 48 h (100 = growth as untreated, 0 = no growth, -100 = all killed)
In one experiment the test system is SK-MEL-2 melanoma. To be noted: 10 µM.
For a further experiment, the system named is EKVX NSCLC. The following applies: 10 µM.
In the next experiment the test system is SN12C renal. The following applies: 10 µM.
Another experiment concerns UO-31 renal. To be noted: 10 µM.
The test system of a further experiment is TK-10 renal.
The subject of a further experiment is ACHN renal. The following applies: 10 µM.
A further experiment relates to CAKI-1 renal. To be noted: 10 µM.
In a further experiment the test system is A498 renal. To be noted: 10 µM.
Another experiment relates to CCRF-CEM leukemia. To be noted: 10 µM.
In the next experiment the test system is MOLT-4 leukemia. The following applies: 10 µM unless noted.
For the next experiment, the system named is RPMI-8226 leukemia. The following applies: 10 µM.
A further experiment has as its system OVCAR-8 ovarian. To be noted: 10 µM.
A further experiment concerns OVCAR-5 ovarian. The following applies: 10 µM.
Another experiment has as its system OVCAR-4 ovarian. The following applies: 10 µM.
A further experiment has as its system SK-OV-3 ovarian. The following applies: 10 µM.
The test system of a further experiment is IGROV1 ovarian. To be noted: 10 µM.
Another experiment has as its system HS 578T breast. To be noted: 10 µM.
The subject of a further experiment is NCI/ADR-RES ovarian. The following applies: 10 µM.
A further experiment deals with SR leukemia. To be noted: 10 µM.
A further experiment concerns OVCAR-3 ovarian. To be noted: 10 µM.

Molecules are shown by their SMILES. Where “and” joins values, the source holds several entries; their conditions need not be identical. Identical values can stand only once. The panel holds about 83,000 compounds, 20% with a hit somewhere; the sample as a whole holds those more often.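 48-hour exposure, single concentration, 96-well plates; percent growth endpoint where 0 means no net growth. Active: below 10.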 A number with no mark means an inactive call. Calls of active or inactive are those of the source.

Consider `CCOC(=O)[C@]1(Br)CC[C@@]1(Br)C(=O)OCC`, for which the growth in the experiment with SK-MEL-2 melanoma was 91.7%; in the experiment with EKVX NSCLC, 99.5%; with SN12C renal, 98.1%; in the experiment with UO-31 renal, 61.5%; in the experiment with TK-10 renal (10 µM), 95.9%; with ACHN renal, 78.9%. Also, the growth in the experiment with CAKI-1 renal is 90.3%; in the experiment with A498 renal, 115%; with CCRF-CEM leukemia, 99.8%; with MOLT-4 leukemia, 36.8%; with RPMI-8226 leukemia, 96.8%; in the experiment with OVCAR-8 ovarian, 95.6%. In addition, the growth in the experiment with OVCAR-5 ovarian was 104%; in the experiment on OVCAR-4 ovarian it was 101%; in the experiment with SK-OV-3 ovarian it was 112%; in the experiment with IGROV1 ovarian, 52.1%; in the experiment on HS 578T breast, 102%; in the experiment with NCI/ADR-RES ovarian, 107%.
On to `O=C(O)c1ccccc1.[Ag]`, for which the growth with SK-MEL-2 melanoma was 122%; in the experiment on EKVX NSCLC, 103%; in the experiment on SN12C renal it was 102%; in the experiment with UO-31 renal it was 103%; in the experiment on TK-10 renal (10 µM) it was 109%; in the experiment with ACHN renal it was 111%. Further, the growth was 90.2% in the experiment with CAKI-1 renal; 15.4% with CCRF-CEM leukemia; 102% in the experiment with MOLT-4 leukemia; 102% with SR leukemia; 96.9% in the experiment on RPMI-8226 leukemia; 96.8% in the experiment on OVCAR-8 ovarian. For the same molecule, the growth is 102% with OVCAR-5 ovarian; 95% in the experiment with OVCAR-4 ovarian; 109% in the experiment with SK-OV-3 ovarian; 116% in the experiment with IGROV1 ovarian; 114% with HS 578T breast; 93.2% with NCI/ADR-RES ovarian.
In the case of `S=C1SCN(CCc2ccccc2)CN1CCc1ccccc1`, the growth in the experiment with SK-MEL-2 melanoma was 105%; in the experiment with EKVX NSCLC, 109%; in the experiment on SN12C renal, 101%; in the experiment on UO-31 renal, 70.6%; in the experiment on TK-10 renal (10 µM), 82.1%; in the experiment with ACHN renal it was 110%. Further, the growth in the experiment on CAKI-1 renal was 90.5%; in the experiment on CCRF-CEM leukemia, 57.3%; in the experiment with MOLT-4 leukemia it was 76.8%; in the experiment with SR leukemia it was 61.2%; with RPMI-8226 leukemia, 55.8%; in the experiment on OVCAR-8 ovarian, 100%. Also, the growth with OVCAR-5 ovarian is 112%; in the experiment with IGROV1 ovarian it was 105%; in the experiment with HS 578T breast it was 105%; in the experiment with NCI/ADR-RES ovarian it was 102%.
As to `CCC(=O)Oc1ccc(/C=N/NC(N)=S)nc1`, the growth in the experiment on SK-MEL-2 melanoma was 53.2%; in the experiment with EKVX NSCLC it was 86.3%; in the experiment with SN12C renal, 32.5%; with UO-31 renal, 29.7%; with TK-10 renal (10 µM), 86.3%; with ACHN renal, 8.62% (active). Moreover, the growth was -2.02% (active) in the experiment on CAKI-1 renal; 52% in the experiment with A498 renal; -0.545% (active) with CCRF-CEM leukemia; 10.8% in the experiment on MOLT-4 leukemia; 50.3% in the experiment with RPMI-8226 leukemia; 23.5% with OVCAR-8 ovarian. Further, the growth in the experiment on OVCAR-5 ovarian was 108%; in the experiment with OVCAR-4 ovarian it was 56.2%; in the experiment with SK-OV-3 ovarian, 78%; with IGROV1 ovarian it was 45%; with OVCAR-3 ovarian it was 57.3%; with HS 578T breast it was 117%. The growth in the experiment with NCI/ADR-RES ovarian was 25.1%.
Consider `COc1cc2c(cc1C[N+](C)(C)CSc1ccccc1)-c1ccccc1CC2`, for which, in the experiment on TK-10 renal (100 µM), the growth was -93.9% (active) and -97.7% (active).
Turning to `O=[N+]([O-])c1cc(S(=O)(=O)Nc2ccccc2)ccc1Cl`, the growth in the experiment on SK-MEL-2 melanoma is 93.3%; in the experiment on EKVX NSCLC, 86.1%; in the experiment with SN12C renal it was 95.7%; in the experiment on UO-31 renal, 76.7%; with TK-10 renal (10 µM) it was 99.1%; with ACHN renal it was 94.2%. For the same molecule, the growth in the experiment with CAKI-1 renal is 77.3%; in the experiment on A498 renal, 96.8%; with CCRF-CEM leukemia it was 85.9%; with MOLT-4 leukemia it was 89%; in the experiment on RPMI-8226 leukemia, 88.4%; in the experiment on OVCAR-8 ovarian, 91.5%. The growth was 101% in the experiment with OVCAR-5 ovarian; 97% in the experiment with OVCAR-4 ovarian; 96.3% with SK-OV-3 ovarian; 96.1% in the experiment on IGROV1 ovarian; 101% in the experiment with HS 578T breast; 99.6% in the experiment with NCI/ADR-RES ovarian.
With `CC1CCC2(C(=O)O)CCC3(C)C(=CCC4C5(C)CC(O)C(O)C(C)(CO)C5C(O)CC43C)C2C1C` (stereo not given), the growth in the experiment on SK-MEL-2 melanoma was 104%; in the experiment with EKVX NSCLC, 113%; in the experiment on SN12C renal, 96.1%; in the experiment on UO-31 renal it was 92.8%; in the experiment with TK-10 renal (10 µM), 108%; in the experiment on ACHN renal, 116%. For the same molecule, the growth in the experiment on CAKI-1 renal was 118%; with CCRF-CEM leukemia, 88.5%; with MOLT-4 leukemia, 113%; with SR leukemia it was 105%; with RPMI-8226 leukemia, 128%; in the experiment with OVCAR-5 ovarian it was 188%. In addition, the growth is 114% with OVCAR-4 ovarian, 103% in the experiment on SK-OV-3 ovarian, 92.8% in the experiment with IGROV1 ovarian and 99.4% with NCI/ADR-RES ovarian.
With `Cc1cc(N=C2C=CC(=[N+](C)C)C=C2)c(N)cc1N`, the growth was 106% in the experiment with SK-MEL-2 melanoma; 85.4% in the experiment with EKVX NSCLC; 88.7% with SN12C renal; 71.5% in the experiment on UO-31 renal; 106% in the experiment on TK-10 renal (10 µM); 91% in the experiment on ACHN renal. The growth is 92.8% with CAKI-1 renal; 75.7% in the experiment on A498 renal; 89.3% in the experiment with CCRF-CEM leukemia; 91.3% in the experiment on MOLT-4 leukemia; 65.7% with RPMI-8226 leukemia; 92.8% in the experiment on OVCAR-8 ovarian. Besides, the growth in the experiment on OVCAR-5 ovarian is 95.6%; with OVCAR-4 ovarian it was 82.3%; with SK-OV-3 ovarian, 105%; in the experiment with IGROV1 ovarian it was 109%; with HS 578T breast it was 94.5%; with NCI/ADR-RES ovarian, 80.4%.
For `CO[C@@]12[C@H](COC(N)=O)C3=C(C(=O)C(C)=C(N)C3=O)N1C[C@@H]1N[C@@H]12`, in the experiment on TK-10 renal (25 µM), the growth was -32.7% (active) and -74.4% (active).
